Inhibition data for 98 molecules are collected here from PubChem BioAssay AID463212 (Sanford-Burnham Center for Chemical Genomics, 2010).

Molecules are shown by their SMILES. The campaign covered roughly 330,000 compounds. About 4,400 (1.3%) were called active.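 How the source made its calls: active means growth inhibition of the mutant yeast at or above 50%; inactive means the rest.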 Shown is part of a subset that was picked to be rich in actives.

The nature of this test: growth inhibition of tim23-1 ts yeast – luminescence, uHTS, primary screen (AID 463212).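 Further: temperature-sensitive mutant grown at 25 °C; plate controls were DMSO-treated mutant yeast for no effect and medium wells lacking yeast for full effect.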 The conditions noted are these: S. cerevisiae tim23-1 growth, BacTiter-Glo luminescence, 24 h; at 20 µM; active compounds read high.
Regarding `CCOc1ccc(NC(=O)CCC(=O)n2nc(C)cc2C)cc1`, the inhibition was 14.6% (inactive). Turning to `O=C1Nc2ccccc2/C1=C/c1ccnc2ccccc12`, the inhibition was 51.2% (active).

Turning to `Cc1ccccc1CSc1nnc(Cn2c(=O)sc3ccccc32)n1C`, the inhibition is 18.7% (inactive). With `CCCOc1ccc(/C(O)=C2/C(=O)C(=O)N(CCN(C)C)C2c2ccc(OC)c(OC)c2)cc1` (stereo not drawn) the figure was 3.19% (inactive).

Take `C[C@@H]1C(c2ccc(F)cc2)=NN(c2ccc(Br)cc2)[C@H]1C(=O)N1CCOC1=O`: the inhibition was 61.2% (active). The figure for `CCc1[nH]nc(C(=O)N2CCCC(CNS(=O)(=O)c3cccs3)C2)c1C` (stereo not drawn) is 0.752% (inactive); for `CC1=C(C(=O)OCC2CCCCC2)C(c2ccc(F)cc2)NC(=O)N1` (stereo not drawn) it is 23.5% (inactive); for `CCC[C@H]1CCCC/C=C\CCCC(=O)OCCN1C(=O)OC(C)(C)C` it is 9.84% (inactive). Take `O=C(CNC(=O)c1ccc(-c2ccccc2)cc1)OCc1ccc(Cl)cc1`: the inhibition was -7.6% (inactive). As for `Cc1cccc(N2CCN(C(=O)c3cc4c(=O)[nH]c5ccccc5c4n3C)CC2)c1C`, the inhibition was 13% (inactive). For `O=C1NC(Cc2ccc(O)cc2)c2nc3ccc(Cl)cc3c(=O)n2-c2ccccc21` (stereo not drawn), the inhibition was 15% (inactive). The figure for `CCOC(=O)Nc1ccc2c(c1)N(C(=O)CN1CCN3CCCC3C1)c1ccccc1CC2` (stereo not drawn) is 11.3% (inactive); for `COc1ccc2c(c1)cc1n2CCN=C1NN` it is 45.5% (inactive); for `Cc1onc(NC(=O)c2ccc([N+](=O)[O-])o2)c1Br` it is 55.6% (active). In the case of `COC(=O)c1ccc(/C=C2/C(=O)Oc3ccccc32)cc1`, the inhibition is 34.3% (inactive).

As for `CC[C@]12c3[nH]c4ccc(OC)cc4c3CCN1C(=O)C(CC(=O)NCCN1CCOCC1)C[C@@H]2C(=O)N1CCN(C(=O)C2CC2)CC1` (stereo partly drawn), the inhibition is 26.2% (inactive). Consider `N/C(Cc1ccc([N+](=O)[O-])cc1)=N\OC(=O)COc1ccc2ccccc2c1`, for which the inhibition was 60.5% (active). Turning to `COc1cc(C(=O)NCC(c2ccco2)N2CCCC2)ccc1OCc1ccccc1` (stereo not drawn), the inhibition was 2.02% (inactive). For `COc1ccc2c(c1)C(=C(C#N)C#N)C(=O)N2CCc1ccccc1`, the inhibition is 70.8% (active).

As to `Cc1ccc(CS(=O)(=O)c2ncc(Cl)c(C(=O)Nc3nnc(C)s3)n2)cc1`, the inhibition was 18.2% (inactive).

For `CC1CCCCC1NC(=O)C1CCCN1S(=O)(=O)c1cccc2nsnc12` (stereo not drawn), the inhibition was 6.89% (inactive).

Consider `O=C(/C(=C/c1cccc(Cl)c1)c1nc2ccccc2[nH]1)c1ccccc1`, for which the inhibition was 44.9% (inactive). On to `CC(=O)Nc1ccc(S(=O)(=O)NC2(C(F)(F)F)C(=O)Nc3c2c(=O)[nH]c(=O)n3Cc2ccccc2)cc1` (stereo not drawn), for which the inhibition is 3.06% (inactive). `CNC(=O)/C(C#N)=C/c1c(F)cccc1Cl`: the inhibition was 75.8% (active). Turning to `O=C1C(C=NCC2CCCO2)=C(O)c2ccccc21` (stereo not drawn), the inhibition was 6.49% (inactive). For `COc1ccc(CNC(=O)CCn2cccc2)cc1`, the inhibition is 6.47% (inactive). As to `Cc1cccc(NC(=O)c2ccc3ccccc3n2)n1`, the inhibition is 26.7% (inactive). In the case of `O=c1oc2ccccc2c(NC2CCCCC2)c1NS(=O)(=O)c1ccc(Cl)cc1`, the inhibition was 25.2% (inactive). Take `COC(=O)[C@@]1(C)[C@H]2C(=O)N(Cc3ccccc3)C(=O)[C@H]2[C@H]2CN=C(SCC3CC3)N21`: the inhibition was 28.2% (inactive). The figure for `NC(=O)c1oc2ccccc2c1NC(=O)CS(=O)(=O)c1ccccc1` is 6.4% (inactive). With `Cn1c(=O)c(C(=O)Nc2ncccn2)c(O)c2ccccc21` the figure was 60% (active). On to `CC(=NCc1ccco1)c1c(C(F)(F)F)[nH]n(-c2nc3ccccc3s2)c1=O`, for which the inhibition was 22.4% (inactive). With `CC1CCCC(C)N1C(=O)CN1CCN(c2nc(-c3ccc(F)cc3)cs2)CC1` (stereo not drawn) the figure was 52.8% (active). With `COc1ccc(CCNC(=O)c2cnc(Cl)c(Cl)c2)cc1`, the inhibition was 1.06% (inactive). Turning to `CCOc1cc(/C=N/Nc2cc(C)nc3ccc(C)cc23)ccc1O`, the inhibition is 37.3% (inactive). As for `O=C(Nc1nonc1-c1ccc(Cl)cc1)c1ccco1`, the inhibition was 29.1% (inactive). Consider `Cc1ccc(-n2cnc3ncnc(-c4ccccc4)c32)cc1`, for which the inhibition was 15.5% (inactive). For `Cc1[nH][nH]c(=O)c1C(c1ccc(-c2ccc(Cl)cc2)o1)c1c(C)[nH][nH]c1=O`, the inhibition was 84.6% (active). For `COc1ccc(-c2nc3cnccn3c2NC2CCCCC2)cc1-c1cccc(Cl)c1`, the inhibition was 21.6% (inactive). Consider `O=c1ccc2c(-c3ccccc3S(=O)(=O)O)c3ccc(O)c(O)c3oc-2c1O`, for which the inhibition was 56% (active). Take `COc1ccc(/C(O)=C2/C(=O)C(=O)N(CC3CCCO3)C2c2ccc(OC)c(OC)c2)cc1` (stereo not drawn): the inhibition was -1.19% (inactive).

For the molecule `Cc1ccsc1C1C(C#N)=C(N)OC2=C1C(=O)CC(C)(C)C2` (stereo not drawn), the inhibition was 15.8% (inactive). With `Clc1ccc(Nc2ccc3ccccc3n2)cc1`, the inhibition is 84.8% (active). The figure for `COCCCNC(=O)C1CCN(c2ccc(N3CCOCC3)nn2)CC1` is 16.9% (inactive); for `O=C(Nc1ccc(N2CCOCC2)cc1)c1ccc2c(c1)OCO2` it is 10.9% (inactive); for `O=C(Nc1nnc(C2CC2)s1)C1=NN(C2CCS(=O)(=O)C2)C(=O)CC1` (stereo not drawn) it is 9.54% (inactive). As for `CCOc1cc(/C=C2\SC(N3CCCC(C)C3)=NC2=O)ccc1O` (stereo not drawn), the inhibition is 51.4% (active). Take `Cc1cc(NC(=O)c2ccc(F)cc2)ccc1NC(=O)c1ccco1`: the inhibition was 13.5% (inactive). With `COc1cccc(-c2sc3ccc(OC)cc3c2-c2ccc(OCCN3CCCCC3)cc2)c1` the figure was 58.8% (active).

With `CC(C)(C)n1nnnc1C(c1ccccc1F)N1CCN(C(=O)c2ccco2)CC1` (stereo not drawn), the inhibition is 19.8% (inactive). Take `COc1ccc2nc3n(c(=O)c2c1)-c1cc(C)ccc1C(=O)NC3Cc1ccc(O)cc1` (stereo not drawn): the inhibition was -6.13% (inactive). With `O=C1[C@@H](c2ccccc2)[C@@H](c2ccccc2)N1c1cccnc1` the figure was 70.3% (active); with `O=C(NCC(O)c1ccc([N+](=O)[O-])cc1)C1CCCCC1` (stereo not drawn), -0.943% (inactive). For `CCCCOc1ccc(C(=O)NCC(=O)OCC(=O)c2c(N)n(C)c(=O)n(C)c2=O)cc1`, the inhibition is 7.23% (inactive). Consider `CCC(=O)N1CCC(C(N)=O)(N2CCCCC2)CC1`, for which the inhibition was -3.89% (inactive). With `c1ccc2c(NCC3CCCO3)nc(-c3ccncc3)nc2c1` (stereo not drawn), the inhibition was 13.1% (inactive). Regarding `Cc1oc2c(c1C(=O)N1CCOCC1)C(=O)c1ccccc1C2=O`, the inhibition is 69% (active). Turning to `O=C(N/N=C\c1cccc(Br)c1)c1ccccc1-n1cccc1`, the inhibition is 53.7% (active). As for `O=C(O)C#Cc1cccc2ccccc12`, the inhibition was 7.2% (inactive). Turning to `CN(C)Cc1ccccc1C1(O)c2ccccc2CSc2ccccc21` (stereo not drawn), the inhibition was 34.6% (inactive). In the case of `CCCCNC(=O)CCn1nc(-c2ccc(Cl)cc2)ccc1=O`, the inhibition was 18% (inactive). As to `CC1CCC(NC(=O)C2c3ccccc3C(=O)N2Cc2ccc3c(c2)OCO3)CC1` (stereo not drawn), the inhibition was 9.09% (inactive). With `NC(=O)c1cc(-c2cccnc2)nc2ccc(Br)cc12` the figure was -4.37% (inactive). As for `O=C(Nc1ccc(NC(=O)c2cccs2)cn1)c1ccco1`, the inhibition was 17.2% (inactive).

On to `O=S(=O)(Nc1cccc(-n2cnnn2)c1)c1cnc(Cl)c(Cl)c1`, for which the inhibition is -3.26% (inactive). With `Cc1cccc(OCC(=O)Nc2ccc(NC(=O)c3ccco3)c(C)c2)c1` the figure was 22% (inactive); with `O=C1COc2ccc(S(=O)(=O)NCCc3ccc(Cl)cc3)cc2N1`, 8.79% (inactive). Consider `NC(=S)c1ccc(C(N)=S)o1`, for which the inhibition is -0.65% (inactive). Turning to `Oc1ccc(Br)cc1/C=N/Nc1ccccn1`, the inhibition is 68% (active). Consider `COc1ccc(CNS(=O)(=O)c2cc3c4c(c2)CCN4C(=O)CC3)cc1`, for which the inhibition was 9.82% (inactive). Turning to `CN1C(=O)/C(=C\c2cc(Br)cs2)c2ccccc21`, the inhibition was 24.9% (inactive). Turning to `Cc1cccc(-n2ncc(Cl)c(Cl)c2=O)c1`, the inhibition is 13.8% (inactive). As for `CCc1nnc(NS(=O)(=O)c2ccc(NC(=O)c3cccc(OC(F)(F)C(F)F)c3)cc2)s1`, the inhibition is -1.08% (inactive). `O=C(Cc1ccccc1)N1N=C(c2ccncc2)CC1(O)C(F)(F)F` (stereo not drawn): the inhibition is 9.71% (inactive). `CCC(C)OC(=O)C(C)Oc1ccc(-c2ccccc2)cc1` (stereo not drawn): the inhibition is 3.46% (inactive). For the molecule `CCCCCNC(=O)C1c2ccccc2Oc2ccccc21`, the inhibition is 18.6% (inactive). As to `O=c1ccc2cc(S(=O)(=O)Nc3ccccc3F)ccc2o1`, the inhibition was 17.6% (inactive).

Consider `CCc1ccc(S(=O)(=O)NCC(O)COc2ccc(OC)cc2)cc1` (stereo not drawn), for which the inhibition is 13.2% (inactive). In the case of `Cc1cc(Cl)ccc1C(=O)C1CCCN(C(=O)c2nonc2C)C1` (stereo not drawn), the inhibition is 41.7% (inactive).

On to `CCCC(C)c1nnc(NC(=O)C2CC(=O)N(c3ccc(OCC)cc3)C2)s1` (stereo not drawn), for which the inhibition is 16% (inactive). The figure for `COc1ccc(C(=O)O/N=C(\N)Cc2ccc(Cl)cc2Cl)cc1OC` is 60.3% (active); for `COC(=O)c1cc2occc2n1Cc1nc(-c2ccccc2C)oc1C` it is 4.08% (inactive). Take `COc1ccc(C(=O)ON=C2c3ccccc3-c3ccccc32)cc1OC`: the inhibition was 0.197% (inactive). Regarding `Cc1ccccc1N1CC(C(=O)Nc2ccc3c(c2)OCO3)CC1=O` (stereo not drawn), the inhibition is 2.96% (inactive). With `CC1CCC2CCCCC2N1C(=O)c1cc([N+](=O)[O-])cc([N+](=O)[O-])c1` (stereo not drawn), the inhibition was 51.9% (active). With `CCN(CC(=O)Nc1ccc(OC)cc1)C(=O)c1ccc(=O)n(Cc2ccccc2)n1` the figure was 7.12% (inactive). `CCc1ccc2oc(-c3ccc(N)cc3)nc2c1`: the inhibition was 65.6% (active). `COc1ccc(C(=O)NCC(=O)N/N=C/c2ccc([N+](=O)[O-])o2)cc1OC`: the inhibition was 87.3% (active). Take `COc1ccc(C(=O)Nc2ccccc2C(=O)N/N=C/c2ccc(O)c(OC)c2)cc1`: the inhibition is 96% (active). On to `O=C(N/N=C/c1cccc2cccnc12)[C@H]1C[C@@H]1c1ccccc1`, for which the inhibition is 18.6% (inactive).

Turning to `CC1CCN(C(=S)c2ccc(-c3ccc(Cl)cc3Cl)o2)CC1`, the inhibition is 17.6% (inactive). For `CCN(CC)C(=O)N1CCN(C(=O)c2ccc(C)cn2)CC1`, the inhibition was 8.95% (inactive).

As to `CC(=O)Nc1ccc(N2C(=O)CC(Sc3nccc(C)n3)C2=O)cc1` (stereo not drawn), the inhibition was 10.2% (inactive). Regarding `COC(=O)c1ccc2ccccc2c1OC1OC(CO)C(O)C(O)C1NC(C)=O` (stereo not drawn), the inhibition was 2.47% (inactive). As to `COC(C[C@H](O)CC(=O)[C@@H](C)OCc1ccccc1)OC`, the inhibition is 8.93% (inactive). The figure for `O=C(CNC(=O)C1COc2ccccc2O1)N/N=C/c1cc(Br)c(O)c(Br)c1` (stereo not drawn) is 12.1% (inactive); for `COc1cc(/C=N/Nc2nc3ccccc3s2)ccc1O` it is 51.9% (active); for `COC(=O)CNC(=O)c1cc(-c2ccncc2)nc2ccccc12` it is 10.9% (inactive).
